Test results taken from the supplement of paper PMC10849652.
About 8,800 targets were measured; listed, in parts, are those with a hit and a random draw of the rest. About 0.5% of all pairs of compound and target were hits.

Columns and labels:
Test in all cases: log2 fold change, soluble protein after heating vs DMSO (PISA); higher = thermal stabilisation; K562 lysate, 10 uM; active = over 0.2 and 3.5 SD of the protein, either way, in both replicates (recomputed)
erlotinib = compound: C#Cc1cccc(Nc2ncnc3cc(OCCOC)c(OCCOC)cc23)c1 [erlotinib]
Procedure, shortened: (§1)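 Log-two fold change in thermal stability relative to solvent controls is reported from duplicates. For each sample, crude K562 extract from dounce-homogenised pellets in PBS pH 7.4 with 1 mM MgCl2, at 1 mg/mL protein, was treated with 10 μM compound for 30 min. Aliquots heated for 3 min across 48°C-58°C were pooled, brought to 0.5% NP-40 at 4°C and cleared at 21,000xg for 90 min. The supernatant was quantified by TMTpro 16plex LC-MS/MS with channel sums equalised.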

[1] = compound: C/C(=N\NC(=O)C1=CC(=CC=C1)S(=O)(=O)N2CCOCC2)/C3=C(C=CC(=C3)Cl)O
Procedure, shortened: as §1

[2] = compound: C1=CC(=CC=C1C2=NC3=C(N2)C=C(C=C3)C(=O)N)OC4=CC=C(C=C4)Cl
Procedure, shortened: as §1

[3] = compound: C1=CC2=C(C=CC(=C2)/C=C\3/C(=O)NC(=NCC4=CC=CS4)S3)N=C1
Procedure, shortened: as §1

[4] = compound: C1=CC2=NC=CN=C2C=C1/C=C/3\C(=O)NC(=O)S3
Procedure, shortened: as §1

[5] = compound: C1=CC=C(C=C1)C2=NC(=C(N2)C3=CC=NC=C3)C4=CC(=C(C=C4)Cl)O
Procedure, shortened: as §1

[6] = compound: C1=CC=C2C(=C1)C3=NNC4=CC=CC(=C43)C2=O
Procedure, shortened: as §1

[7] = compound: C1CCN(C1)C(=O)NC2=CC=CC(=C2)NC3=NC=C(C(=N3)NCCC4=CN=CN4)Br
Procedure, shortened: as §1

[8] = compound: C1CN(CCC1(CC2=CC=C(C=C2)Cl)N)C3=NC=NC4=C3C=CN4
Procedure, shortened: as §1

IRAK-1-4 Inhibitor I = compound: C1COCCN1CCN2C3=CC=CC=C3N=C2NC(=O)C4=CC(=CC=C4)[N+](=O)[O-] [IRAK-1-4 Inhibitor I]
Procedure, shortened: as §1

Measured: log2 fold change

RFC5 (UniProt P40937)
inactive: erlotinib 0.02 | [1] 0.024 | [2] -0.025 | [3] 0.036 | [4] -0.012 | [5] 0.029 | [6] -0.074 | [7] 0.004 | [8] 0.023 | IRAK-1-4 Inhibitor I 0.019

RAD50 isoform 2 (UniProt Q92878)
inactive: erlotinib -0.009 | [1] -0.007 | [2] 0.019 | [3] 0.006 | [4] -0.014 | [5] -0.023 | [6] -0.039 | [7] 0.005 | [8] -0.01 | IRAK-1-4 Inhibitor I -0.054

RRAGA (UniProt Q7L523)
inactive: erlotinib -0.022 | [1] -0.019 | [2] 0.001 | [3] -0.065 | [4] 0.118 | [5] -0.107 | [6] -0.008 | [7] -0.062 | [8] 0.005 | IRAK-1-4 Inhibitor I 0.026

RFC2 (UniProt P35250)
Chain of UniProt P35250 (P35250 whole entry, looked up): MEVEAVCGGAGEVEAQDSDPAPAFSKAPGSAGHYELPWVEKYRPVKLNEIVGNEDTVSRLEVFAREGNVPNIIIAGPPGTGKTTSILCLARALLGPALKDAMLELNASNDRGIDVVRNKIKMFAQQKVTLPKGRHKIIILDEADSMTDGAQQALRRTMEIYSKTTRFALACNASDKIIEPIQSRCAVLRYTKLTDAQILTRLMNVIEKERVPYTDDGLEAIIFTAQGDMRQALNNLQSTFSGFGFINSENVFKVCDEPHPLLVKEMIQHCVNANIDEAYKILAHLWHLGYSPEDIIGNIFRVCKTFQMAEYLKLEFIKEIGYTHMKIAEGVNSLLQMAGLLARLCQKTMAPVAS
inactive: erlotinib -0.004 | [1] 0.017 | [2] -0.059 | [3] -0.017 | [4] 0.018 | [5] 0.004 | [6] -0.013 | [7] -0.011 | [8] -0.031 | IRAK-1-4 Inhibitor I -0.013

RETSAT (UniProt Q6NUM9)
Chain of UniProt Q6NUM9 (Q6NUM9 whole entry, looked up): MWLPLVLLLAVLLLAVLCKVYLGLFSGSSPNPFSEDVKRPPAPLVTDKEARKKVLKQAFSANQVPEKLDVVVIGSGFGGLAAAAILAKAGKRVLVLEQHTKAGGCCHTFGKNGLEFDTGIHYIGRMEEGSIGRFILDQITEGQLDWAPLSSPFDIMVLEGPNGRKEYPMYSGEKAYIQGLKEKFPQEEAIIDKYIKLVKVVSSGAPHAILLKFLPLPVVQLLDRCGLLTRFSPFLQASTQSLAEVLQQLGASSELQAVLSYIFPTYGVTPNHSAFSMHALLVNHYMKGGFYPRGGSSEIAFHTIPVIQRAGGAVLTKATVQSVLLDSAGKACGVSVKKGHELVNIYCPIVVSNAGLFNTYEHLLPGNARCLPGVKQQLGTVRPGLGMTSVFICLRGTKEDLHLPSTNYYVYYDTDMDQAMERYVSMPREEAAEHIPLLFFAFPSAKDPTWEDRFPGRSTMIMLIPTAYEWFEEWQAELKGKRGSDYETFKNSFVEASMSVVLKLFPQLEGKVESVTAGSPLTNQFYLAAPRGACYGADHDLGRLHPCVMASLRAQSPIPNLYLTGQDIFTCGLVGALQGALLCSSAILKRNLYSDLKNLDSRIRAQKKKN
inactive: erlotinib -0.092 | [1] 0.054 | [2] 0.026 | [3] 0.021 | [4] -0.092 | [5] -0.004 | [6] -0.152 | [7] -0.077 | [8] -0.052 | IRAK-1-4 Inhibitor I 0.148

RELN (UniProt P78509)
inactive: erlotinib 0.012 | [1] 0.004 | [2] 0.014 | [3] 0.025 | [4] 0.001 | [5] 0.033 | [6] -0.015 | [7] 0.042 | [8] 0.058 | IRAK-1-4 Inhibitor I 0.002

QTRT2 isoform 4 (UniProt Q9H974)
Chain of UniProt Q9H974 (Q9H974 whole entry, looked up): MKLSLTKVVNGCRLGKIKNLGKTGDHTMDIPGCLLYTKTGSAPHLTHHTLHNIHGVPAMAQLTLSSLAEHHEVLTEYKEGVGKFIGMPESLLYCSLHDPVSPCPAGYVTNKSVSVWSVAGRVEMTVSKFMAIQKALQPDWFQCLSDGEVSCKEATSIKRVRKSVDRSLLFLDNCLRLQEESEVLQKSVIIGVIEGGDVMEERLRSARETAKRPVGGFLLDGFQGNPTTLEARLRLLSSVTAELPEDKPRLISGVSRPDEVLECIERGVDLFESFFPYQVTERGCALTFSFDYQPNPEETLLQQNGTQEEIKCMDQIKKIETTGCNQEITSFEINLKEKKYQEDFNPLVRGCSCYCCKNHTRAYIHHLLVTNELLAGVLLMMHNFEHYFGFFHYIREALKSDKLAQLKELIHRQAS
inactive: erlotinib -0.024 | [1] 0.082 | [2] -0.032 | [3] -0.019 | [4] -0.048 | [5] -0.009 | [6] -0.007 | [7] 0.007 | [8] 0.022 | IRAK-1-4 Inhibitor I 0.006

RPL31 (UniProt P62899)
inactive: erlotinib -0.018 | [1] -0.097 | [2] -0.03 | [3] -0.01 | [4] 0.001 | [5] 0 | [6] 0.038 | [7] 0.043 | [8] -0.039 | IRAK-1-4 Inhibitor I 0.026

SASS6 (UniProt Q6UVJ0)
inactive: erlotinib 0.024 | [1] 0.016 | [2] 0.028 | [3] -0.019 | [4] -0.009 | [5] 0.015 | [6] -0.023 | [7] -0.012 | [8] 0 | IRAK-1-4 Inhibitor I -0.021

RECQL5 (UniProt O94762)
inactive: erlotinib 0.046 | [1] -0.093 | [2] 0.282 | [3] 0.083 | [4] 0.005 | [5] -0.002 | [6] 0.012 | [7] -0.062 | [8] 0.036 | IRAK-1-4 Inhibitor I 0.006

SDHA (UniProt P31040)
inactive: erlotinib 0.001 | [1] 0.034 | [2] 0.109 | [3] -0.006 | [4] 0.005 | [5] -0.005 | [6] 0.025 | [7] -0.009 | [8] 0.004 | IRAK-1-4 Inhibitor I 0.011

RMC1 (UniProt Q96DM3)
inactive: erlotinib 0.015 | [1] -0.056 | [2] 0.017 | [3] -0.06 | [4] 0.004 | [5] -0.008 | [6] -0.054 | [7] -0.001 | [8] 0.035 | IRAK-1-4 Inhibitor I 0.006

SDHC (UniProt Q99643)
inactive: erlotinib 0.013 | [1] 0.002 | [2] 0.001 | [3] 0 | [4] -0.048 | [5] -0.01 | [6] 0.02 | [7] -0.02 | [8] -0.067 | IRAK-1-4 Inhibitor I 0.032

RPS6KA1 (UniProt Q15418)
active: [6] 0.509
inactive: erlotinib 0.001 | [1] -0.064 | [2] 0.006 | [3] -0.029 | [4] 0.04 | [5] 0.13 | [7] -0.009 | [8] 0.06 | IRAK-1-4 Inhibitor I -0.036

RAC2 (UniProt P15153)
inactive: erlotinib 0.009 | [1] 0.018 | [2] 0.014 | [3] -0.035 | [4] -0.01 | [5] 0.012 | [6] 0.034 | [7] 0.069 | [8] -0.036 | IRAK-1-4 Inhibitor I 0.024

SCO2 (UniProt O43819)
Chain of UniProt O43819 (O43819 whole entry, looked up): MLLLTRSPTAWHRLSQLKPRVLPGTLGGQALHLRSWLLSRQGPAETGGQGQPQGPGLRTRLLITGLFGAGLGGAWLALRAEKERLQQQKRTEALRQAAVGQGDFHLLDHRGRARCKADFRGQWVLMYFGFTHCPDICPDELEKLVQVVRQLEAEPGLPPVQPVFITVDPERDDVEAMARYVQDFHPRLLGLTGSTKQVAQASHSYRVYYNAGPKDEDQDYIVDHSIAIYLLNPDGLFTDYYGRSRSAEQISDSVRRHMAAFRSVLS
inactive: erlotinib 0.055 | [1] -0.09 | [2] 0.057 | [3] 0.023 | [4] -0.017 | [5] 0.085 | [6] 0.035 | [7] 0.014 | [8] 0.041 | IRAK-1-4 Inhibitor I -0.015

RAB3IL1 (UniProt Q8TBN0)
Chain of UniProt Q8TBN0 (Q8TBN0 whole entry, looked up): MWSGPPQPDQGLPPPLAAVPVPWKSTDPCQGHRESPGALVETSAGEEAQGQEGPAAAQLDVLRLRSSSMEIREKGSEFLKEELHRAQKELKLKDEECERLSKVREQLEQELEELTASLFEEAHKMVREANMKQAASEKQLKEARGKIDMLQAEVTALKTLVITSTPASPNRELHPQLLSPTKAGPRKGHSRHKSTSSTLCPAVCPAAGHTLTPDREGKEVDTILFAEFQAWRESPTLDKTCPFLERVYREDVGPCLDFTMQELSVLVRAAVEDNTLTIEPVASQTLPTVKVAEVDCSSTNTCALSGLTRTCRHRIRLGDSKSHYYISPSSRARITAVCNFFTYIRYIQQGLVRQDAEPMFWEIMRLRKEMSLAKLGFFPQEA
inactive: erlotinib -0.026 | [1] 0.005 | [2] -0.021 | [3] 0.024 | [4] -0.05 | [5] 0.053 | [6] -0.038 | [7] -0.013 | [8] -0.003 | IRAK-1-4 Inhibitor I 0.011

RBBP8 isoform 2 (UniProt Q99708)
active: [4] 0.295
inactive: erlotinib 0.073 | [1] -0.129 | [2] -0.031 | [3] 0.074 | [5] -0.004 | [6] -0.019 | [7] -0.017 | [8] -0.032 | IRAK-1-4 Inhibitor I 0.033

RNF113A (UniProt O15541)
inactive: erlotinib -0.039 | [1] -0.039 | [2] 0.036 | [3] 0.027 | [4] -0.008 | [5] -0.01 | [6] -0.02 | [7] -0.005 | [8] 0.01 | IRAK-1-4 Inhibitor I 0.02

SCD (UniProt O00767)
inactive: erlotinib 0.075 | [1] -0.093 | [2] 0.027 | [3] 0.056 | [4] -0.012 | [5] 0.009 | [6] 0.011 | [7] -0.24 | [8] -0.021 | IRAK-1-4 Inhibitor I 0.07

RTTN (UniProt Q86VV8)
inactive: erlotinib -0.002 | [1] -0.196 | [2] -0.123 | [3] -0.103 | [4] 0.045 | [5] -0.043 | [6] -0.056 | [7] 0.14 | [8] 0.036 | IRAK-1-4 Inhibitor I 0.098

SERINC3 (UniProt Q13530)
inactive: erlotinib 0.068 | [1] 0.145 | [2] 0.065 | [3] 0.073 | [4] 0.021 | [5] -0.02 | [6] -0.101 | [7] -0.03 | [8] 0.024 | IRAK-1-4 Inhibitor I 0.018

RALA (UniProt P11233)
Chain of UniProt P11233 (P11233 whole entry, looked up): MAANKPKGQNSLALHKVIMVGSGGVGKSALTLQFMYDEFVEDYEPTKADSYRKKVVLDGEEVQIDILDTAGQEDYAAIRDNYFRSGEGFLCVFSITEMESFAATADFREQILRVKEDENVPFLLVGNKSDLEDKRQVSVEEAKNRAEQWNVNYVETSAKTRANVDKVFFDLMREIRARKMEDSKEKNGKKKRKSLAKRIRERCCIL
inactive: erlotinib 0.007 | [1] -0.146 | [2] -0.035 | [3] -0.04 | [4] 0.031 | [5] -0.012 | [6] 0.003 | [7] -0.016 | [8] 0.002 | IRAK-1-4 Inhibitor I 0.04

RAPGEF4 (UniProt Q8WZA2)
Chain of UniProt Q8WZA2 (Q8WZA2 whole entry, looked up): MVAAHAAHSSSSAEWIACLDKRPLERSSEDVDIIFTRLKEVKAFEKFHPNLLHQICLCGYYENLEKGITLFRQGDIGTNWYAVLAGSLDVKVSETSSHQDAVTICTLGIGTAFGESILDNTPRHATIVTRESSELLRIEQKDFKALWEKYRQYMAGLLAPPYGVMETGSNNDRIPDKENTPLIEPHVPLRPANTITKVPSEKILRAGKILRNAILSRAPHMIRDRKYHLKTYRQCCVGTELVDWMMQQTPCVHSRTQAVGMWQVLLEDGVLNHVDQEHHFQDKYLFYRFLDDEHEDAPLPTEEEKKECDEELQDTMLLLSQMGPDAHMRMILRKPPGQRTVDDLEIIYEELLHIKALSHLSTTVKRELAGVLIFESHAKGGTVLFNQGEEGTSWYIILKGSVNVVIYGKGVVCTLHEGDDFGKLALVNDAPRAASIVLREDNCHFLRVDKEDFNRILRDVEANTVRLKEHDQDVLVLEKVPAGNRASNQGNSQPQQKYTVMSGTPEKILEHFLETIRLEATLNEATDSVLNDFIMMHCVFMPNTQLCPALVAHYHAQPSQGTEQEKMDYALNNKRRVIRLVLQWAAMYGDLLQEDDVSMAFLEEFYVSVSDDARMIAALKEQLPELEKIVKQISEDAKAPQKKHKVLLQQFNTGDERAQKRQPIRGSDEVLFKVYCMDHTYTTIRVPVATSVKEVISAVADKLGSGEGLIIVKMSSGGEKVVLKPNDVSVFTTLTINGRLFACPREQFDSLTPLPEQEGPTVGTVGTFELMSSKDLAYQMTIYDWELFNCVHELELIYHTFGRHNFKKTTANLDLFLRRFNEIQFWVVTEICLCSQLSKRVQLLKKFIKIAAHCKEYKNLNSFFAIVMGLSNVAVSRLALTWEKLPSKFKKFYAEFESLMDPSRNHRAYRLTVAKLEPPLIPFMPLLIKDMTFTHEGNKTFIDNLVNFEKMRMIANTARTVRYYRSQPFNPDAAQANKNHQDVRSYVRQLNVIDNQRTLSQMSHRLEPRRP
inactive: erlotinib 0.181 | [1] 0.057 | [2] 0.049 | [3] -0.016 | [4] -0.019 | [5] -0.092 | [6] -0.195 | [7] -0.043 | [8] 0.12 | IRAK-1-4 Inhibitor I 0.184

RNASEL (UniProt Q05823)
Chain of UniProt Q05823 (Q05823 whole entry, looked up): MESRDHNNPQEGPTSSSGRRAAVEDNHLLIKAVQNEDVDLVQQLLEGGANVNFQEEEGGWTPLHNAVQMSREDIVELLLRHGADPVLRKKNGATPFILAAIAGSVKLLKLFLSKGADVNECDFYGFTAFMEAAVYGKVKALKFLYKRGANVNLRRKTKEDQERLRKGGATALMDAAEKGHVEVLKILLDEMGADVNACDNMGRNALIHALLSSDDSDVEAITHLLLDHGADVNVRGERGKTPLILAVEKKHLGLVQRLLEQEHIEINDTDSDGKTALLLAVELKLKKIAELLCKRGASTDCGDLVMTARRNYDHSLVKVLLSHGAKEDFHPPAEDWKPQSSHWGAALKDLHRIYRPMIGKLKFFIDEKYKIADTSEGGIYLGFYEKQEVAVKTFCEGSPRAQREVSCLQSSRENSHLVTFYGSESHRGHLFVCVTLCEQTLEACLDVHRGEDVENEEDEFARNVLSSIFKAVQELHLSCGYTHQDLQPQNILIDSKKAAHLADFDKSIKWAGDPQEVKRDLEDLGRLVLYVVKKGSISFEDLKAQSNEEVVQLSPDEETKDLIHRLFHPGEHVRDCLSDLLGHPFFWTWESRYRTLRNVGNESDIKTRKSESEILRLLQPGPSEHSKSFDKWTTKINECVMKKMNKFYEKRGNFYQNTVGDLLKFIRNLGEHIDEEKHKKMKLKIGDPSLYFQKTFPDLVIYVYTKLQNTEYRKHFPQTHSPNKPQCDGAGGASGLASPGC
inactive: erlotinib 0.103 | [1] -0.025 | [2] -0.019 | [3] -0.01 | [4] 0.099 | [5] 0.009 | [6] -0.062 | [7] -0.031 | [8] 0.005 | IRAK-1-4 Inhibitor I 0.006

RHAG (UniProt Q02094)
inactive: erlotinib 0.017 | [1] -0.123 | [2] -0.087 | [3] 0.086 | [4] -0.007 | [5] -0.012 | [6] -0.145 | [7] -0.126 | [8] -0.014 | IRAK-1-4 Inhibitor I 0.081

RNF40 (UniProt O75150)
Chain of UniProt O75150 (O75150 whole entry, looked up): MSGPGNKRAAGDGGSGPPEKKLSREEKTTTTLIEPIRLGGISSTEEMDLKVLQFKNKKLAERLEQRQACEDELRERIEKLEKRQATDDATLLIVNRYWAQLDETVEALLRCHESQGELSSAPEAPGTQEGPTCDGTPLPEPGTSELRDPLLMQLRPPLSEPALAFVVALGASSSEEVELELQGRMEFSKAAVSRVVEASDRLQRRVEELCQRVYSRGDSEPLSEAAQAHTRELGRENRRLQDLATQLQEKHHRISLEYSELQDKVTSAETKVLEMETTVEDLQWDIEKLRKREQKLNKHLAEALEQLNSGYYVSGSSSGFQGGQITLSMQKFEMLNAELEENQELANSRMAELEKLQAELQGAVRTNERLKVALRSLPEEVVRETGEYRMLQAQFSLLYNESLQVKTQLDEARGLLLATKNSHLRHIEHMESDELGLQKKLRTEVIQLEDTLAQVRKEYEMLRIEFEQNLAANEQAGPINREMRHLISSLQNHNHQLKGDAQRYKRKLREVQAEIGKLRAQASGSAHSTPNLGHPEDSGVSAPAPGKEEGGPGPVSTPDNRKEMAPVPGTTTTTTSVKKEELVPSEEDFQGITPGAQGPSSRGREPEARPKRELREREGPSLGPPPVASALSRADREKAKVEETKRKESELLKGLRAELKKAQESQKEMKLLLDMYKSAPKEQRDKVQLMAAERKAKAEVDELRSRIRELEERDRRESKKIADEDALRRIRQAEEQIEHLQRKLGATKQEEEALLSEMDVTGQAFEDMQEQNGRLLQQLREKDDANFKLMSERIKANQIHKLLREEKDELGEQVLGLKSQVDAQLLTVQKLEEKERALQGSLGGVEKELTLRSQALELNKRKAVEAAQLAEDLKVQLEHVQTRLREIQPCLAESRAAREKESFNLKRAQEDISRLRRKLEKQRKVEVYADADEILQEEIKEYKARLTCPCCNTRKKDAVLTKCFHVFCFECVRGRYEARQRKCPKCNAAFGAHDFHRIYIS
inactive: erlotinib -0.008 | [1] -0.01 | [2] 0.007 | [3] -0.039 | [4] -0.016 | [5] 0.003 | [6] -0.04 | [7] 0.011 | [8] 0.024 | IRAK-1-4 Inhibitor I -0.008

RPL36AL (UniProt Q969Q0)
inactive: erlotinib -0.036 | [1] -0.098 | [2] -0.012 | [3] 0.061 | [4] -0.029 | [5] 0.029 | [6] 0.048 | [7] 0.049 | [8] -0.05 | IRAK-1-4 Inhibitor I -0.109

SEC13 isoform 3 (UniProt P55735)
inactive: erlotinib 0.032 | [1] 0.02 | [2] 0.009 | [3] -0.019 | [4] 0 | [5] -0.001 | [6] -0.033 | [7] -0.019 | [8] 0.006 | IRAK-1-4 Inhibitor I -0.028

RCOR3 isoform 3 (UniProt Q9P2K3)
inactive: erlotinib -0.033 | [1] 0.025 | [2] 0.022 | [3] 0.009 | [4] -0.006 | [5] -0.017 | [6] -0.012 | [7] -0.02 | [8] -0.015 | IRAK-1-4 Inhibitor I -0.015
